HT1080-NT tox: qHTS for induction of synthetic lethality in tumor cells producing 2HG: qHTS for the HT-1080-NT fibrosarcoma cell line; AID 686970, 2013; Potency, µM (top dose mostly 46.1 µM), hits mostly cytotoxic; HT-1080-NT fibrosarcoma viability, CellTiter-Glo ATP luminescence, 48 h; 1.6% of 360,000 active;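 further: NT is the 2HG producing partner of a matched IDH1 knockdown line; nearly all actives have a fitted effect of over 55% in size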
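750 cells/well, RPMI + 5% FBS; 2 h settle, compound pin-transfer, 48 h at 37 degrees C. CellTiter-Glo 10 min RT, luminescence. Normalized to DMSO and media-only wells.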
HT1080 IDH1KD tx: qHTS for induction of synthetic lethality in tumor cells producing 2HG: qHTS for the HT-1080-IDH1KD cell line. 2% of 360,000 active. Potency, µM (doses to about 46.1 µM), usual class: cytotoxic. HT-1080 IDH1 knockdown viability, ATP luminescence, 48 h
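After a 2 h attachment period, IDH1KD HT-1080 cells took pin-transferred compound for 48 h at 37 °C; ATP-based luminescence after 10 min room-temperature reagent incubation reported viability.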
TDP1 cell noCPT: qHTS for Inhibitors of human tyrosyl-DNA phosphodiesterase 1 (TDP1): qHTS in cells in absence of CPT. DT40 Tdp1-/- hTDP1 cells, no CPT, ATP luminescence, 48 h. Potency, µM (titrated, usually from 46.2 µM), actives largely listed as inhibitors. 15% of 420,000 active; further: nearly all actives have a fitted effect of over 55% in size
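Growth of hTDP1-complemented DT40 Tdp1-knockout cells is measured by ATP luminescence after at least 48 hr compound exposure at 37 °C, with DMSO substituting for the 20 nM CPT used in the parallel screen.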
KB-3-1 cytotox: qHTS assay for MDR1-selective chemotherapeutics: Primary screen using the parental adenocarcinoma cell KB-3-1; 1.4% of 400,000 active; Potency, µM (top dose mostly 46.1 µM), actives largely listed as cytotoxic; KB-3-1 viability, CellTiter-Glo ATP luminescence, 72 h; further: nearly all actives have a fitted effect of over 60% in size
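Cells are dispensed, compounds pinned in, plates held at 37 °C for 72 h, then CellTiter-Glo is added and luminescence read after 10 minutes. Cell line: parental KB-3-1 in phenol-red-free DMEM, 10% FBS.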
KB-V1 cytotox: qHTS assay for MDR1-selective chemotherapeutics: Primary screen using the drug-selected MDR subline cells KB-V1. KB-V1 MDR cells viability, CellTiter-Glo, 72 h. Potency, µM (titrated, usually from 46.1 µM), most hits filed as cytotoxic. 3.4% of 400,000 active. AID 1347076, 2019; further: nearly all actives have a fitted effect of over 60% in size
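In this primary screen, KB-V1 cells overexpressing P-gp are incubated with library compounds (lowest to highest concentration) for 72 h at 37 degrees C before a luminescent ATP viability read.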
TDP1 cell CPT: qHTS for Inhibitors of human tyrosyl-DNA phosphodiesterase 1 (TDP1): qHTS in cells in presence of CPT; chicken DT40 Tdp1-/-;hTDP1 cells + 20 nM CPT, ATP luminescence, 48 h; Potency, µM (series often up to 46.2 µM), most hits filed as inhibitors; 12% of 420,000 active; further: nearly all actives have a fitted effect of over 55% in size
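Chicken DT40 Tdp1-/- cells stably complemented with human TDP1 were seeded at 400 cells/well in medium containing 20 nM camptothecin, exposed to pin-transferred compounds, and grown at 37 °C for at least 48 hr. Viability was read as ATP luminescence.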
A number is an active result; i = inactive; ? = inconclusive; nt = no result given; [ ] = another dose, or the depositor's remark. Hits are enriched below; roughly 19% of the tested compounds scored in any of these assays. The call rests on the fitted dose curve; in most records, active means well fitted curve in the direction sought with a large enough effect; inconclusive means small, poorly fitted or top-dose-only effect, or another doubt; inactive means no such curve, though single readings can be large; an effect the other way counts as inactive or inconclusive.

SMILES	HT1080-NT tox	HT1080 IDH1KD tx	TDP1 cell noCPT	KB-3-1 cytotox	KB-V1 cytotox	TDP1 cell CPT
Cn1c(N)c(C(=O)COC(=O)c2ccc(Cl)c(S(=O)(=O)N3CCCC3)c2)c(=O)n(C)c1=O	i	i	i	i	?	?
CC1CC(C)CN(c2ccc(NS(=O)(=O)c3ccccc3)cc2C(=O)O)C1 (centres undefined)	i	i	i	i	i	i
NC(=O)N/N=C\c1cc(Br)ccc1O	i	i	?	i	?	i
CCNC(=S)Nc1cc(OC)c(NC(=O)c2ccco2)cc1OC	i	i	i	i	?	i
COc1ccc(NC(=O)CC2SC(=Nc3ccccc3)NC2=O)cc1 (centres undefined)	i	i	?	i	i	?
O=c1cc(-c2ccccc2F)nc(-c2ccccc2F)o1	i	i	i	?	?	i
COC(=O)c1c(-c2ccsc2)sc2ccc(-c3cc(OC)c(OC)c(OC)c3)cc12	i	i	9.2µM	i	i	?
CCOc1ccc(NC(=S)/C(=C(\[O-])c2ccc(C)c([N+](=O)[O-])c2)[n+]2ccccc2)cc1	i	i	14.6µM	i	i	?
COc1cccc(-c2cc(C(F)(F)F)nc(-n3cc(Cl)cn3)n2)c1	i	i	16µM	i	i	?
COC(=O)c1cc(S(=O)(=O)N2CCN(Cc3ccccc3)CC2)c[nH]1	i	i	i	i	?	?
Cc1cccc(/C=N/NC(=O)c2cc(Br)ccc2OCc2ccccc2)n1	?	18.4µM	23.1µM	i	i	?
CC(=O)N1c2ccc(S(=O)(=O)N3CCC(C(=O)NC4CCCCC4)CC3)cc2CC1C (centres undefined)	i	i	i	i	i	i
CCOC(=O)C1=C[C@@H](C(C)(C)C)N(S(=O)(=O)c2ccc(C)cc2)[C@H]1c1ccc(C)cc1	?	13µM	11.6µM	i	i	13µM
NC(=O)c1cccc(-c2ccnc3c2CC(C(=O)NCc2ccco2)O3)c1 (centres undefined)	?	4.1µM	2.9µM	6.5µM	i	3.7µM
CN(C(=O)COC(=O)C1COc2ccccc2O1)C1(C#N)CCCCC1 (centres undefined)	i	i	i	i	i	i
Cc1ccc(C(=O)Nc2ccc3c(c2)OCO3)cc1S(=O)(=O)N1CCCC1	i	i	7.31µM	i	?	?
CCOC(=O)Cc1csc(NC(=O)c2ccc(F)cc2)n1	i	i	i	i	i	?
COc1cccc(-c2cc(C(=O)Nc3cccnc3)no2)c1	?	12µM	13µM	?	?	21µM
COc1ccc(Cc2nnc(C(=O)NCCCN3CCN(c4ccccc4F)CC3)o2)cc1OC	nt	nt	?	i	i	?
COc1ccc(C(=O)c2c(N)sc3c2CCN(C(=O)OC(C)(C)C)C3)cc1	i	i	i	i	?	14.6µM
Cc1cccc(-n2c(=O)c3c(c4cc(C)ccc4n3C)n(CC(=O)NCCC3=CCCCC3)c2=O)c1	nt	nt	?	i	i	?
O=C(O)[C@H]1[C@H]2C[C@H]3c4[nH]c5ccccc5c4CCN3C[C@@H]2CC[C@@H]1O	nt	nt	13.3µM	nt	nt	10.6µM
O=C(CSc1nc2ccc(Cl)cc2[nH]1)NC1CCCC1	i	i	i	i	i	i
Cc1cc(C(=O)COc2cccnc2[N+](=O)[O-])c(C)n1Cc1ccco1	?	21µM	26µM	?	?	?
NS(=O)(=O)c1ccc(NC(=O)COc2ccc(Cl)cc2)cc1	i	i	i	i	i	i
SMILES	HT1080-NT tox	HT1080 IDH1KD tx	TDP1 cell noCPT	KB-3-1 cytotox	KB-V1 cytotox	TDP1 cell CPT
COc1ccc(-c2ccc(CN3C(C(C)C)C(=O)N(Cc4cn(Cc5ccco5)nn4)CCS3(=O)=O)cc2)cc1OC (centres undefined)	i	i	?	i	i	?
CCN(CC)C(=O)c1cc(-c2ccc(Cl)cc2)on1	nt	nt	i	i	i	i
CCN(CC)c1nc2c(c(=O)n(C)c(=O)n2C)n1CC(=O)c1ccccc1	i	i	23µM	i	i	?
COC1=C(N)C(=O)c2nc(-c3nc(C(=O)O)c(C)c(-c4ccc(OC)c(OC)c4O)c3N)ccc2C1=O	0.0092µM	0.0082µM	0.1µM	0.15µM	0.21µM	0.041µM
CCOc1ccc(NC(=O)c2sc(N3CCOCC3)nc2-c2ccccc2)cc1	i	i	23µM	i	?	?
CCc1nc(Sc2nnnn2-c2ccccc2)c2c3c(sc2n1)CCCC3	i	i	18µM	i	?	16µM
O=C(N1CCOCC1)N1CCN(c2nc(-c3ccccc3)cs2)CC1	i	i	?	i	20.6µM	i
Cc1noc(C)c1S(=O)(=O)N(CC(=O)NC1CCCC1)c1ccc(C(C)C)cc1	i	i	i	i	i	i
O=C(Nc1ccc(S(=O)(=O)N2CCOCC2)cc1)c1ccccc1Br	i	i	?	i	i	i
O=C1NC[C@H](CCCCN2CCN(Cc3ccccc3)C(=O)C2=O)N(CCc2ccccc2)C1=O	i	i	i	i	i	i
O=C(N/N=C/c1ccccc1O)C(=O)Nc1ccccn1	i	?	15µM	i	i	13µM
O=C(CN1C(=O)C2CCCCN2c2ccc(C(=O)N3CCCC3)cc21)NCc1ccccc1 (centres undefined)	nt	nt	?	i	i	i
O=c1[nH]c2ccsc2c(=O)n1CCO	i	i	i	i	i	i
Cc1ccc(-c2nc3sc(CCNC(=O)c4ccc(C)c(C)c4)c(C)n3n2)cc1	nt	nt	i	i	i	i
CC(Oc1ccc(Cl)cc1Cl)C(=O)NCc1ccncc1 (centres undefined)	i	i	?	i	20.6µM	?
CCc1nnc(NC(=O)c2ccc(OC)c(S(=O)(=O)N3CCCC3)c2)s1	i	i	i	i	20.6µM	i
Cc1ccc(-c2nnn(CC(=O)Nc3ccc(S(=O)(=O)N4CCC(C)CC4)cc3)n2)cc1	23.1µM	11.6µM	18.4µM	i	?	?
COc1cccc(-c2cc(C(=O)Nc3ccccc3)c3ccccc3n2)c1	i	i	6.5µM	i	?	?
C[C@H](CO)N1C[C@H](C)[C@@H](CN(C)Cc2ccncc2)Oc2c(NS(=O)(=O)c3cn(C)cn3)cccc2C1=O	i	i	i	i	?	i
Cc1ccc(O)c2ncccc12	nt	nt	4.73µM	nt	nt	?
CC(Oc1ccccc1)C(=O)N(CCC1=CCCCC1)c1c(N)n(Cc2ccccc2)c(=O)[nH]c1=O (centres undefined)	23µM	?	?	i	i	?

Bioassay records: PubChem, National Center for Advancing Translational Sciences (NCATS)
